Results filed as inconclusive are left out. Calls of active or inactive are those of the source. Calls follow the shape of the dose curve; as a rule, active = well fitted cell-killing curve with a large enough effect; inconclusive = small, poorly fitted or top-dose-only effect, or effect the other way; inactive = flat fitted curve, though single readings scatter.
How the values were obtained:
Test in all cases: Primary qHTS to identify gynecologic anti-cancer compounds using libraries of approved drugs and bioactive compounds (AID 1345084); also: nearly all actives have a fitted effect of over 55% in size
Settings in all cases: Gynecologic cancer cell panel viability, ATPlite luminescence, 48 h; series mostly up to 57.5 µM
PA-1 = tested on: PA-1
Procedure, shortened: (§1)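 ATP-based viability (ATPlite), 1,000 cells/well, 16 h pre-incubation, 48 h compound at 37 C, 5% CO2, 15 min RT before read.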

SKOV3 = tested on: SKOV3
Procedure, shortened: as §1

Tov-21-G = tested on: Tov-21-G
Procedure, shortened: as §1

Tov112D = tested on: Tov112D
Procedure, shortened: as §1
% is scaled to controls: 0 for no effect and ±100 for the full control effect.

C=C[C@H]1[C@H](O[C@@H]2O[C@H](CO)[C@@H](O)[C@H](O)[C@H]2O)OC=C(C(=O)OC)[C@H]1CCOC(=O)c1cc(O)c(O)c(O)c1
inactive: Potency (PA-1) | Potency (SKOV3) | Potency (Tov-21-G) | Potency (Tov112D)

COC1/C=C/C(C)(O)C(SCC(N)C(=O)O)CC(=O)OC(C)C(C)CC/C=C/1C (configuration not stated)
inactive: Potency (PA-1) | Potency (SKOV3) | Potency (Tov-21-G) | Potency (Tov112D)

C[C@H]1CC[C@@]2(OC1)O[C@H]1CC3C4CC[C@H]5C[C@@H](O)[C@H](O)C[C@]5(C)C4=CC(=O)[C@]3(C)[C@H]1[C@@H]2C (some centres not stated)
inactive: Potency (PA-1) | Potency (SKOV3) | Potency (Tov-21-G) | Potency (Tov112D)

C=C1C[C@]23C[C@H]1CC[C@H]2[C@]1(C)CCC[C@@](C)(C(=O)O)[C@H]1[C@@H]3C(=O)O
inactive: Potency (PA-1) | Potency (SKOV3) | Potency (Tov-21-G) | Potency (Tov112D)

CC1=CC(=O)C2C(C)(C)CCC[C@]2(C)[C@H]1CO (some centres not stated)
inactive: Potency (PA-1) | Potency (SKOV3) | Potency (Tov-21-G) | Potency (Tov112D)

COC(=O)Cc1cc2c(c([N+](=O)[O-])c1)N(C(=O)CC[C@H](N)C(=O)O)CC2
inactive: Potency (PA-1) | Potency (SKOV3) | Potency (Tov-21-G) | Potency (Tov112D)

C=C1C(=O)O[C@H]2[C@H]1CC/C(C)=C/CC[C@@]1(C)O[C@@H]21
inactive: Potency (PA-1) | Potency (SKOV3) | Potency (Tov-21-G) | Potency (Tov112D)

C[S+](CC[C@H](N)C(=O)[O-])C[C@H]1O[C@@H](n2cnc3c(N)ncnc32)[C@H](O)[C@@H]1O (some centres not stated)
inactive: Potency (PA-1) | Potency (SKOV3) | Potency (Tov-21-G) | Potency (Tov112D)

C=C1C[C@@]23CCC4[C@@](C)(CCC[C@@]4(C)C(=O)OC)C2CC[C@@H]1C3 (some centres not stated)
inactive: Potency (PA-1) | Potency (SKOV3) | Potency (Tov-21-G) | Potency (Tov112D)

COc1c2c(c(C)c3c1C(=O)OC3)OC1(C)CC(O)C34OC(OC)(OC3(C)C)C(O)CC4(C)C1C2 (configuration not stated)
inactive: Potency (PA-1) | Potency (SKOV3) | Potency (Tov-21-G) | Potency (Tov112D)

CC/C=C\C/C=C\C/C=C\CCCCCCCC(=O)OCC(O)COC1OC(CO)C(O)C(O)C1O (configuration not stated)
inactive: Potency (PA-1) | Potency (SKOV3) | Potency (Tov-21-G) | Potency (Tov112D)

C=C(C)C1CCC2(C(=O)O[C@@H]3O[C@H](CO[C@@H]4O[C@H](CO)[C@@H](O)[C@H](O)[C@H]4O)[C@@H](O)[C@H](O[C@@H]4O[C@@H](C)[C@H](O)[C@@H](O)[C@H]4O)[C@H]3O)CCC3(C(=O)O)C(CCC4C5(C)CCC(O)C(C)(C)C5CCC43C)C12 (some centres not stated)
inactive: activity change, negative = cytotoxicity (PA-1) -1.76% [at 11.6 µM] | activity change, negative = cytotoxicity (SKOV3) -5.29% [at 11.6 µM] | activity change, negative = cytotoxicity (Tov-21-G) 9.18% [at 11.6 µM] | activity change, negative = cytotoxicity (Tov112D) 11.4% [at 11.6 µM]

O=C(O)c1cc(I)ccc1NC(=O)[C@H](Cc1ccccc1)NCc1ccccc1
inactive: Potency (PA-1) | Potency (SKOV3) | Potency (Tov-21-G) | Potency (Tov112D)

CC(C)=CCC[C@](C)(O[C@@H]1O[C@H](CO)[C@@H](O)[C@H](O)[C@H]1O)[C@H]1CC[C@]2(C)[C@@H]1[C@H](O)CC1[C@@]3(C)CC[C@H](O)C(C)(C)C3[C@@H](O[C@@H]3O[C@H](CO)[C@@H](O)[C@H](O)[C@H]3O)C[C@]12C (some centres not stated)
inactive: Potency (PA-1) | Potency (SKOV3) | Potency (Tov-21-G) | Potency (Tov112D)

CC1=C(/C=C/C(C)=C\C=C\C(C)=C/C(=O)O)C(C)(C)CCC1
inactive: Potency (PA-1) | Potency (SKOV3) | Potency (Tov-21-G) | Potency (Tov112D)

CC12CCC3c4ccc(O)cc4CCC3C1CC(OC1OC(C(=O)O)C(O)C(O)C1O)C2O (configuration not stated)
inactive: Potency (PA-1) | Potency (SKOV3) | Potency (Tov-21-G) | Potency (Tov112D)

CNS(=O)(=O)CC1CCC(N(C)c2ncnc3[nH]ccc23)CC1 (configuration not stated)
inactive: Potency (PA-1) | Potency (SKOV3) | Potency (Tov-21-G) | Potency (Tov112D)

C/C1=C\CC[C@]2(C)O[C@@H]2[C@H](O)[C@H](C(C)C)[C@H](OC(=O)/C=C/c2ccccc2)C1
inactive: Potency (PA-1) | Potency (SKOV3) | Potency (Tov-21-G) | Potency (Tov112D)

C/C1=C\[C@H]2OC(=O)[C@@H](C)[C@@H]2CC/C(C(=O)O)=C/CC1
inactive: Potency (PA-1) | Potency (SKOV3) | Potency (Tov-21-G) | Potency (Tov112D)

C/C=C1\[C@H](O[C@@H]2O[C@H](CO)[C@@H](O)[C@H](O)[C@H]2O)OC=C(C(=O)OC)[C@H]1CC(=O)OC[C@H]1O[C@@H](OCCc2ccc(O)cc2)[C@H](O)[C@@H](O)[C@@H]1O
inactive: Potency (PA-1) | Potency (SKOV3) | Potency (Tov-21-G) | Potency (Tov112D)

Cc1nc2ccc(Oc3ccc(F)cc3)cc2c(=O)n1C[C@H]1CCCN(C(C)C)C1
inactive: Potency (PA-1) | Potency (SKOV3) | Potency (Tov-21-G) | Potency (Tov112D)

COc1cc(O)c([C@@H](CC(=O)N2CC(C)CC(C)C2)c2ccc3c(c2)OCO3)c(OC)c1 (some centres not stated)
inactive: Potency (PA-1) | Potency (SKOV3) | Potency (Tov-21-G) | Potency (Tov112D)

Nc1nc2c(ncn2[C@@H]2O[C@@H]3COP(=O)(O)O[C@H]3[C@H]2O)c(=O)[nH]1
inactive: Potency (PA-1) | Potency (SKOV3) | Potency (Tov-21-G) | Potency (Tov112D)
